Source: PubChem BioAssay (ICCB-Longwood Screening Facility, Harvard Medical School)
MgrA-DNA mod: alters Staphylococcus aureus MgrA binding to DNA | inhibition, % (test concentration not listed) | fluorescence polarization | AID 602314 | 84,000 tested, 0.13% active; in the data active = inhibition above about 30%, passing the limit was not always enough;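 note: 0% = protein plus DNA without compound and 100% = DNA alone without protein; higher means less MgrA bound to DNA so lower polarization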
* = called active by the depositor. The entries come from a sample that favours hits as a whole.

SMILES	MgrA-DNA mod
O=C(c1ccccc1)c1ccc2nc(-c3ccco3)c(-c3ccco3)nc2c1	63*
COc1cc(C2C(C(=O)OCCOc3ccccc3)=C(C)NC3=C2C(=O)CC(C)(C)C3)cc(OC)c1OC (stereo unspecified)	-1
CC1(C)CC(=O)C2=C(C1)OC(c1cccs1)C(C#N)=C2N (stereo unspecified)	99*
O=c1[nH]c2nc[nH]c(=O)c2[nH]1	-2
Cc1cccc(-n2cnc3c(c2=O)c2nc4ccccc4nc2n3CCC(C)C)c1	-3
CCOC(=O)c1ccc2c(c1)C1C=CCC1C(c1ccc(Cl)cc1Cl)N2 (stereo unspecified)	-3
CC(C)c1ccc(OCc2nnc(SCC(=O)NC3CCCCC3)o2)cc1	1
COc1cc(CN(C(=O)/C(=C/c2cccnc2)NC(=O)c2ccccc2)C2CCCCC2)ccc1O	1
O=C(c1cccc2c1NC(c1ccc(Br)cc1)C1CC=CC21)N1CCOCC1 (stereo unspecified)	1
CCc1ccc(N2C(=O)/C(=C/c3ccc(OCC(=O)O)c(OC)c3)C(=O)NC2=S)cc1	18
COc1ccc([C@H]2Sc3ccccc3N(CCN(C)C)C(=O)[C@H]2OC(C)=O)cc1	96*
CC(C)Cn1c(SCC(N)=O)nc2ccccc2c1=O	-1
NC(Cc1c[nH]c2ccccc12)C(=O)O (stereo unspecified)	0
COc1cc(/C=C2\CCc3ccccc3C2=O)cc(OC)c1OC	-2
COc1ccc(-n2nc(C(=O)Nc3cc(C)on3)c3c4ccccc4n(C)c3c2=O)cc1Cl	0
CC(=O)Nc1ccc([N+](=O)[O-])cc1C	-1
Cc1ccc(C(=O)Nc2nc3c(s2)CCCC3)cc1	0
Cc1ccc(S(=O)(=O)N=C2C=CC(=O)C=C2)cc1	48*
O=C(Cc1ccccc1)Nc1ccc(-c2nnc3n2CCCCC3)cc1	-2
CCOc1ccc(N(CC(=O)NCCc2ccc(OC)c(OC)c2)S(=O)(=O)c2ccc(SC)cc2)cc1	0
C=Cc1c(C)/c2[n-]/c1=C\c1[n-]c(c(CC)c1C)/C=c1\[n-]c3c(c1C)C(=O)C(C(=O)[O-])C=3c1[n-]c(c(C)c1CCC(=O)[O-])\C=2.[Cu].[Na+].[Na+] (stereo unspecified)	88*
O=C(O)C1Nc2ccccc2C2C=CCC12 (stereo unspecified)	45
CCOC(=O)C1=C(C)N=c2s/c(=C\c3cc(OC)ccc3OC)c(=O)n2C1c1ccc(SC)cc1 (stereo unspecified)	2
Cc1ccc(NC(=S)Nc2ccc3nc(-c4ccco4)c(-c4ccco4)nc3c2)cc1	80*
[N-]=[N+]=NCc1noc(-c2ccccc2)n1	-2
SMILES	MgrA-DNA mod
O=C(O)CC(c1ccsc1)n1cccc1 (stereo unspecified)	0
Fc1ccc(C2Nc3ccc(Br)cc3C3C=CCC32)cc1 (stereo unspecified)	-2
CC[n+]1c(C)sc2cc(SC)c(OC)cc21	4
S=C(NCc1ccco1)Nc1ccc2nc(-c3ccccn3)c(-c3ccccn3)nc2c1	-3
CCOc1cc(C(=O)N(CC)Cc2ccncc2)cc(OCC)c1OCC	0
CC1=C(C(=O)OCCOc2ccccc2)C(c2cccc(Br)c2)NC(=O)N1 (stereo unspecified)	0
O=S(=O)(c1cccc(C(F)(F)F)c1)N1CCCC1c1cccnc1 (stereo unspecified)	2
CCOC(=O)c1[nH]c2c([N+](=O)[O-])cc(OCC)cc2c1CCN1C(=O)c2ccccc2C1=O	2
CC(C)C1Nc2ccc(C(=O)O)cc2C2C=CCC21 (stereo unspecified)	21
O=C1c2cccc3cc([N+](=O)[O-])cc(c23)C(=O)N1Cc1ccncc1	-1
COc1ccc2nc3c(nc2c1)-c1cccc2cccc-3c12	-1
CCc1nnc2sc(-c3ccc(OC)c(OC)c3)nn12	0
O=C1c2ccc(S(=O)(=O)O)cc2-c2nc(-c3ccccc3)nc3ccc(Cl)c1c23	81*
CN(Cc1ccccc1)Cc1ccccc1O	0
CCOC(=O)C1=C(CC)OC(N)=C(C#N)C1c1ccccc1 (stereo unspecified)	0
Cc1ccc(C)n1-c1ccc([N+](=O)[O-])cc1	0
CCOC(=O)c1cc(Oc2nc(C)nc3sc4c(c23)CCCC4)cc(C(=O)OCC)c1	-1
O=C1NC(=O)/C(=C\c2ccccc2)N1	-2
CCOC(=O)COc1c(Cl)cc(/C=C2/N=C(c3ccco3)OC2=O)cc1OCC	3
O=C(O)CC(=O)Oc1ccc(F)cc1	-2
CN1CCCc2cc(/C=C3\CCC(C4CCCC4)C3=O)ccc21 (stereo unspecified)	-1
O=S(=O)(c1ccc2nsnc2c1)N1CCCCC1c1cccnc1 (stereo unspecified)	-2
CCc1ccc(C2=CC(=O)C=CC2=O)cc1	15
CC(C)c1ccc(NC(=O)c2cnccn2)cc1	-2
O=C(c1ccco1)N1CCCN(C(=O)c2ccco2)CC1	1
SMILES	MgrA-DNA mod
Cc1ccc(/C=C2\SC(=O)NC2=S)o1	81*
O=C(COC(=O)Cc1cccc(C(F)(F)F)c1)NCc1ccccc1Cl	0
Cc1cc(C)c(C#N)c(SC2CCc3ccccc3C2=O)n1 (stereo unspecified)	1
N#CCC(=O)Nc1ccc2c(c1)OCCO2	-1
N#CC1=C(N)OC2=C(CCCC2=O)C1c1ccccc1C(F)(F)F (stereo unspecified)	-1
CCOc1ccc(NC2=CC(=O)CCC2)cc1	-1
N#CC(C#N)=C(N)/C(C#N)=C/c1ccco1	1
O=C(Cc1ccccc1)NC1CCN(S(=O)(=O)c2cccc(C(F)(F)F)c2)CC1	0
CCOC(=O)c1c(/N=C/c2c(O)ccc3ccccc23)sc2c1CCC2	-1
O=c1oc2ccc(Cl)cc2cc1-c1nnc(-c2ccc([N+](=O)[O-])cc2)o1	2
CCOc1cc(/C=C2/C(=O)ON=C2C)cc(Cl)c1OCc1ccc(F)cc1	54*
Cc1ccc(S(=O)(=O)Nc2ccc(Br)cc2C(NCC(=O)O)c2ccccc2)cc1 (stereo unspecified)	2
Cc1[nH]c2ccc(C(=O)O)cc2c1C	3
CC1=C/C(=N\S(=O)(=O)c2ccccc2)C=CC1=O	38
O=C1NC(=S)N(c2ccccc2)C(=O)/C1=C\c1ccoc1	76*
O=C1c2ccccc2CC1Sc1nnc(-c2ccco2)c(-c2ccco2)n1 (stereo unspecified)	96*
CC(C)c1ccc([C@@H]2Nc3ccc(C(=O)O)cc3[C@@H]3C=CC[C@@H]32)cc1	47*
CCOC(=O)C1=C(N)SC(c2ccccc2)=C(C#N)C1c1ccco1 (stereo unspecified)	-1
Cc1ccc(N2C(=O)NC(=O)/C(=C/c3cc(Br)c(O)cc3O)C2=O)cc1	14
COc1ccc2c3c(cccc13)C(=O)CC2	69*
CC(=O)Nc1ccc(C(=O)CSc2nnc(-c3ccoc3)c(-c3ccoc3)n2)cc1	44
O=C(CSc1nnc(-c2ccco2)c(-c2ccco2)n1)N1c2ccccc2Sc2ccc(Cl)cc21	22
CCOC(=O)c1ccc2c(c1)C1C=CCC1C(c1ccccc1F)N2 (stereo unspecified)	-1
CCOc1ccc(Nc2cnnc(Nc3ccc(OCC)cc3)n2)cc1	1
COC(=O)C(NC(=O)Nc1ccccc1)C(C)C (stereo unspecified)	-1
SMILES	MgrA-DNA mod
CC(C)(C)C(=O)NC(=S)NC1CCSC1=O (stereo unspecified)	3
CC1=NN(c2cccc(C(=O)O)c2)C(=O)/C1=C/c1ccc(-c2cccc(Cl)c2C)o1	96*
O=C(NCCO)c1ccc2nc(-c3ccco3)c(-c3ccco3)nc2c1	36
O=C1CCCc2c1cc(C(=O)N1CCOCC1)c(=O)n2-c1ccccc1	-1
COc1ccc(C2Sc3ccccc3N(CCN(C)C)C(=O)C2OC(C)=O)cc1 (stereo unspecified)	1
N#COc1ccc(Oc2ccc(OC#N)cc2)cc1	-31
CC(C)CC(=O)N1CCN(Cc2ccccc2)CC1	-1
Cc1ccc(C)n1C(CC(=O)O)c1ccsc1 (stereo unspecified)	61*
O=S(=O)(c1ccc2c(c1)OCCO2)N1CCCCC1c1cccnc1 (stereo unspecified)	58*
